Measurements from PubChem BioAssay (Tox21).
Inconclusive results are not listed. Activity calls are given as the source filed them. Unless noted, calls come from the whole dose curve; as a rule, active = well fitted curve in the direction sought with a large enough effect in the repeat runs; inconclusive = weak or mixed curves; inactive = no such curve, though single readings can be large; an effect the other way counts as inactive or inconclusive.

What was measured:
[1] = qHTS assay to identify small molecule HDAC inhibitors (AID 1259364); note: top concentration of the series differs between compounds; nearly all actives have a fitted effect of over 45% in size
Procedure, shortened: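 Wild-type HCT-116 cells were plated overnight, exposed to compounds for 2 h at 37 °C, then given HDAC-Glo class I/II luminogenic reagent for 30 min at room temperature before luminescence was read.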

[2] = qHTS assay to identify small molecule HDAC inhibitors - cell viability counter screen (AID 1259365); note: series mostly up to about 92 µM; nearly all actives have a fitted effect of over 50% in size
Procedure, shortened: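 To flag cytotoxic hits, 1,500 wild-type HCT-116 cells per well, plated the day before, receive test compounds for 2hr at 37 C before CellTiter-Glo reagent and a luminescence read.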

[3] = qHTS assay to identify small molecule agonists of the sonic hedgehog signaling (Shh) pathway - cell viability counter screen (AID 1259366); note: nearly all actives have a fitted effect of over 50% in size
Procedure, shortened: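 Fluorescence from CellTiter-Fluor reports live cells in this counter screen. NIH/3T3-derived Gli1-Luc reporter cells receive test compounds for 24hr at 37C; reagent goes in at 23hr.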

[4] = qHTS assay to identify small molecule antagonists of the sonic hedgehog signaling (Shh) pathway - cell viability counter screen (AID 1259367); note: nearly all actives have a fitted effect of over 55% in size
Procedure, shortened: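 Seed 3T3 Gli1-Luc cells at 2,000 per well; incubate 4 hr; add compound in DMSO, then conditioned medium; incubate at 37C with 5% CO2; add CellTiter-Fluor after 23 hr; read fluorescence 1 hr later.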

[5] = qHTS assay to identify small molecule agonists of the sonic hedgehog signaling (Shh) pathway (AID 1259368; calls by dose curve; note: series mostly up to about 92 µM; nearly all actives have a fitted effect of over 15% in size)
Procedure, shortened: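 NIH/3T3-derived 3T3Gli1-Luc cells carrying a stably integrated Gli1 response element–firefly luciferase reporter were plated, left 4 hr at 37 C, then given compounds in DMSO for 24 hr. Luminescence was read 30 min after adding luciferase reagent.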

[6] = qHTS assay to identify small molecule antagonists of the sonic hedgehog signaling (Shh) pathway (AID 1259369; calls by dose curve; note: nearly all actives have a fitted effect of over 45% in size)
Procedure, shortened: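 NIH/3T3-derived 3T3Gli1-Luc cells with stably integrated Gli1-Luc reporter were preincubated 4hr at 37 C, then given compounds in DMSO plus Shh conditioned medium and incubated 24hr. Firefly luciferase luminescence read after 30min reagent at room temperature.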

[7] = molecular target: Estrogen receptor beta (Homo sapiens) (UniProt Q92731); experiment: qHTS assay to identify small molecule agonists of the estrogen receptor beta (ER-beta) signaling pathway (AID 1259377; active = well fitted activation curve with a large enough effect in the signal ratio in the repeat runs, not every such curve was filed as active; the % refers to the signal ratio)
Procedure, shortened: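 Screening used GripTite ER-beta-UAS-bla cells held in 2% charcoal-stripped FBS medium. After overnight (16 hr) compound incubation at 37C, beta-lactamase activity was detected with a FRET substrate by fluorescence.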

[8] = molecular target: Estrogen receptor beta (Homo sapiens) (UniProt Q92731); experiment: qHTS assay to identify small molecule antagonists of the estrogen receptor beta (ER-beta) signaling pathway (AID 1259378; active = well fitted inhibition curve with a large enough effect in the signal ratio in the repeat runs, not every such curve was filed as active; the % refers to the signal ratio)
Procedure, shortened: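 ER-beta-UAS-bla HEK293T cells in 2% charcoal-stripped FBS medium treated with compound plus 1nM final 17-beta-estradiol for 16 hr at 37C. Beta-lactamase reporter read by FRET substrate fluorescence after 2 hours at room temperature.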

[9] = qHTS assay to identify small molecule agonists of the estrogen receptor beta (ER-beta) signaling pathway - cell viability counter screen (AID 1259380); note: nearly all actives have a fitted effect of over 30% in size; note: potency is the fitted concentration of half-maximal effect
Procedure, shortened: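 ER-beta-UAS-bla HEK293T cells in medium with 2% charcoal-stripped FBS were preincubated 6 hr at 37C, dosed with compound in DMSO for 16 hr, then after the bla read, CellTiter-Glo was added for 30 min at room temperature; luminescence recorded.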

[10] = qHTS assay to identify small molecule antagonists of the estrogen receptor beta (ER-beta) signaling pathway - cell viability counter screen (AID 1259382); note: series mostly up to about 92 µM; nearly all actives have a fitted effect of over 55% in size
Procedure, shortened: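 ER-beta-UAS-bla HEK293T cells (2,000/well, 2% charcoal-stripped FBS) were pre-incubated 6 hr at 37C, then given compound plus 1nM final 17-beta-estradiol for 16 hr. Viability was read in the same wells by CellTiter-Glo luminescence after 30 min at room temperature.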

[11] = molecular target: Thyrotropin receptor (Homo sapiens) (UniProt P16473); experiment: qHTS assay to identify small molecule antagonists of the thyroid stimulating hormone receptor (TSHR) signaling pathway (AID 1259385; calls by dose curve; note: nearly all actives have a fitted effect of over 20% in size; note: potency is the fitted concentration of half-maximal effect)
Procedure, shortened: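 TSHR-HEK293 cells (800/well) plated 18 h, then compounds with Ro20-1724 and TSH at 1.5 ng/mL final, 30 min at room temperature. cAMP quantified by HTRF (cAMP-d2/anti-cAMP-cryptate, 1 h); 15 concentrations in triplicate.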

[12] = qHTS assay to identify small molecule agonists of the estrogen receptor alpha (ER-alpha) signaling pathway in the presence of an antagonist - cell viability counter screen (AID 1259386);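 note: series mostly up to about 92 µM; cells exposed to compounds for 22 h at 37 °C before the viability read; nearly all actives have a fitted effect of over 30% in size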
Procedure, shortened: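 VM7Luc4E2 cells (endogenous full-length ER-alpha, 4×ERE-luciferase) were held 5 days in phenol red-free medium with 10% charcoal-stripped FBS, plated, then given 10.0nM ICI-182,780 and compounds at 15 concentrations for 22hr at 37C; viability read by CellTiter-Fluor fluorescence.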

[13] = molecular target: Progesterone receptor (Homo sapiens) (UniProt P06401); experiment: qHTS assay to identify small molecule agonists of the progesterone receptor (PR) signaling pathway (AID 1346784; calls by dose curve; note: nearly all actives have a fitted effect of over 30% in size)
Procedure, shortened: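 Seed PR-UAS-bla HEK 293T cells (2% charcoal-stripped FBS), incubate 6 hr at 37C; add compounds in DMSO, 16 hr at 37C; add LiveBLAzer B/G substrate, 2 hr RT; read fluorescence intensity.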

[14] = qHTS assay to identify small molecule phospholipidosis (PLD) inducers (AID 1259344; active = well fitted curve in the direction sought with a large enough effect; an effect the other way counts as inactive or inconclusive)
Procedure, shortened: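 Quantitative HTS in HepG2: compound plus LipidTOX Red dye for 24 h, paraformaldehyde fixation with Hoechst 33342, widefield high-content imaging; amiodarone as positive and DMSO as negative control.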

[15] = qHTS assay to identify small molecule agonists of the androgen receptor (AR) signaling pathway in the presence of an antagonist - cell viability counter screen (AID 1259379); note: series mostly up to about 92 µM; nearly all actives have a fitted effect of over 25% in size
Procedure, shortened: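 MDA-kb2 human breast carcinoma cells (stable MMTV-luciferase, AR/GR responsive) were seeded 3,000 cells/well, pre-incubated 5 hr at 37C without CO2, then given 3.0uM nilutamide and compounds at 15 concentrations for 16 hr. Viability was read by CellTiter-Fluor fluorescence.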

[16] = qHTS assay to identify small molecule agonists or antagonists of the thyroid stimulating hormone receptor (TSHR) signaling pathway - wild type cell line counter screen (AID 1259384; calls by dose curve)
Procedure, shortened: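 Wild-type Hek293 cells, 800/well, 18 h at 37C, then compound with Ro20-1724 for 30 min RT. cAMP by HTRF (cAMP-d2/anti-cAMP cryptate), 1 h RT, fluorescence read. 15 concentrations, triplicates.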

[17] = molecular target: Progesterone receptor (Homo sapiens) (UniProt P06401); experiment: qHTS assay to identify small molecule antagonists of the progesterone receptor (PR) signaling pathway (AID 1346795; active = well fitted inhibition curve with a large enough effect in the signal ratio in the repeat runs, not every such curve was filed as active; the % refers to the signal ratio)
Procedure, shortened: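 Screening used a GripTite HEK293T line with PR-responsive UAS-beta-lactamase. Cells were challenged with compound in the presence of 1 nM R5020 final for 16 hr at 37C; B/G FRET substrate, 2 hr room temperature, fluorescence.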

[18] = molecular target: Androgen receptor (Homo sapiens) (UniProt P10275); experiment: qHTS assay to identify small molecule agonists of the androgen receptor (AR) signaling pathway in the presence of an antagonist (AID 1259381; calls by dose curve; note: nearly all actives have a fitted effect of over 15% in size)
Procedure, shortened: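 MDA-kb2 human breast carcinoma cells carrying an MMTV-luciferase reporter (AR- and GR-responsive) were treated with compounds at 15 concentrations plus 3.0uM final nilutamide for 16hr at 37C without CO2; luminescence was read after ONE-Glo addition.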

Measured: Potency

Sequence of Progesterone receptor (Homo sapiens) (P06401 whole entry, looked up): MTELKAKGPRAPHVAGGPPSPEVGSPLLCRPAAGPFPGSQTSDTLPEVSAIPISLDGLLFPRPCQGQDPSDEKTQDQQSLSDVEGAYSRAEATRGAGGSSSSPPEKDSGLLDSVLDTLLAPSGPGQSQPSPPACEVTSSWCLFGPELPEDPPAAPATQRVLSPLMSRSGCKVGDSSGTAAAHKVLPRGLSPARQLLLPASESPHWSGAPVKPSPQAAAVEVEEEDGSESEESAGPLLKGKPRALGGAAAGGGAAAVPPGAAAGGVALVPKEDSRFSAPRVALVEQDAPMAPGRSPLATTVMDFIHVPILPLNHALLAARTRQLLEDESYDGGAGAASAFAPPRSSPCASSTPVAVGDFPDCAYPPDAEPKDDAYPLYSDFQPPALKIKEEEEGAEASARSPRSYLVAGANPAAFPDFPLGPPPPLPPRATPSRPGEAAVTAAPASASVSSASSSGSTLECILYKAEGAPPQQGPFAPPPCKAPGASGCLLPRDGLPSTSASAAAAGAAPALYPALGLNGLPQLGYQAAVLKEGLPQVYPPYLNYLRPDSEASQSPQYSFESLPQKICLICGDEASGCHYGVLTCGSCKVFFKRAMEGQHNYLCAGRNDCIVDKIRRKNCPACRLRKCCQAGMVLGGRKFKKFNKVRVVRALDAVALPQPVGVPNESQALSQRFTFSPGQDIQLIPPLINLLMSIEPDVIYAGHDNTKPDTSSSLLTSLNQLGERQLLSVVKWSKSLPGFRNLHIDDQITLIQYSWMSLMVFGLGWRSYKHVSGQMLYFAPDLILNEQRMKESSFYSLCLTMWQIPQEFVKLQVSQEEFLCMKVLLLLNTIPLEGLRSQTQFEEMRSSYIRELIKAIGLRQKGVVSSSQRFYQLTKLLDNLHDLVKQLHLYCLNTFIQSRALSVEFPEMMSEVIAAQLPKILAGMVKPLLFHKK
Sequence of Thyrotropin receptor (Homo sapiens) (P16473 whole entry, looked up): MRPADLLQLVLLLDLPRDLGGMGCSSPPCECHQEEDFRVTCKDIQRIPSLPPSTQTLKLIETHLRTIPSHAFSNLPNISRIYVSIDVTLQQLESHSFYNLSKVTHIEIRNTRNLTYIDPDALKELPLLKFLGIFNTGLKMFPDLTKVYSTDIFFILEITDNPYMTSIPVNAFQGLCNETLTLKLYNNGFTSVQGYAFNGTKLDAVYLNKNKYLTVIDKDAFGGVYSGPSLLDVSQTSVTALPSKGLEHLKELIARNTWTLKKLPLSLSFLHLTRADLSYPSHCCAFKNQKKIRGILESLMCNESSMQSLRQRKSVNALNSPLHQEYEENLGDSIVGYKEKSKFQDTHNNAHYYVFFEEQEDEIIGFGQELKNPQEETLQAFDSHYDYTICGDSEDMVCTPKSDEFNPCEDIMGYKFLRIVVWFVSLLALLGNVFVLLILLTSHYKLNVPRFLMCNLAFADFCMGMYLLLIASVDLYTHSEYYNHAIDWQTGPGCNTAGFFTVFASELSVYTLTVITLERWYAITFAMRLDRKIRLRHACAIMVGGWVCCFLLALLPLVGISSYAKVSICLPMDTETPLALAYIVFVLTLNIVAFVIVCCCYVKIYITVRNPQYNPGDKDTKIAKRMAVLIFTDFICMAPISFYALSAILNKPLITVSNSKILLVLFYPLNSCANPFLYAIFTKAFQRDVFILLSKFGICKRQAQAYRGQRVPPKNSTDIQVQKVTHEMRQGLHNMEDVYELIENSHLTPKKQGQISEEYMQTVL
Sequence of Estrogen receptor beta (Homo sapiens) (Q92731 whole entry, looked up): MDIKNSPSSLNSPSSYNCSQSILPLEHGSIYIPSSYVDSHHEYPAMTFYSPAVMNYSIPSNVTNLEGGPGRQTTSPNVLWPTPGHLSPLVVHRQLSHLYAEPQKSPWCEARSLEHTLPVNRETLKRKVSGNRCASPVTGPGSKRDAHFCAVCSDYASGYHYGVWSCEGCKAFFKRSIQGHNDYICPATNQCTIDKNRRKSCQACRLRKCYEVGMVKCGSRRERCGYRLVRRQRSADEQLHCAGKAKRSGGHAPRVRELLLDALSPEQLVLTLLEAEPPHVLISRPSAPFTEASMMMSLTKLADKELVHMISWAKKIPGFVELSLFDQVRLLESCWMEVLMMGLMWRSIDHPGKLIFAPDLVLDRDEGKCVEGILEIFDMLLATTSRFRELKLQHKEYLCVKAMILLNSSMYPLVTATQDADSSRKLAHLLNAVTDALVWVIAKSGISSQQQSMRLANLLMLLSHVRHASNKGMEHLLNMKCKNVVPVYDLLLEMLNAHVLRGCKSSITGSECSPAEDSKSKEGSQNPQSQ
Sequence of Androgen receptor (Homo sapiens) (P10275 whole entry, looked up): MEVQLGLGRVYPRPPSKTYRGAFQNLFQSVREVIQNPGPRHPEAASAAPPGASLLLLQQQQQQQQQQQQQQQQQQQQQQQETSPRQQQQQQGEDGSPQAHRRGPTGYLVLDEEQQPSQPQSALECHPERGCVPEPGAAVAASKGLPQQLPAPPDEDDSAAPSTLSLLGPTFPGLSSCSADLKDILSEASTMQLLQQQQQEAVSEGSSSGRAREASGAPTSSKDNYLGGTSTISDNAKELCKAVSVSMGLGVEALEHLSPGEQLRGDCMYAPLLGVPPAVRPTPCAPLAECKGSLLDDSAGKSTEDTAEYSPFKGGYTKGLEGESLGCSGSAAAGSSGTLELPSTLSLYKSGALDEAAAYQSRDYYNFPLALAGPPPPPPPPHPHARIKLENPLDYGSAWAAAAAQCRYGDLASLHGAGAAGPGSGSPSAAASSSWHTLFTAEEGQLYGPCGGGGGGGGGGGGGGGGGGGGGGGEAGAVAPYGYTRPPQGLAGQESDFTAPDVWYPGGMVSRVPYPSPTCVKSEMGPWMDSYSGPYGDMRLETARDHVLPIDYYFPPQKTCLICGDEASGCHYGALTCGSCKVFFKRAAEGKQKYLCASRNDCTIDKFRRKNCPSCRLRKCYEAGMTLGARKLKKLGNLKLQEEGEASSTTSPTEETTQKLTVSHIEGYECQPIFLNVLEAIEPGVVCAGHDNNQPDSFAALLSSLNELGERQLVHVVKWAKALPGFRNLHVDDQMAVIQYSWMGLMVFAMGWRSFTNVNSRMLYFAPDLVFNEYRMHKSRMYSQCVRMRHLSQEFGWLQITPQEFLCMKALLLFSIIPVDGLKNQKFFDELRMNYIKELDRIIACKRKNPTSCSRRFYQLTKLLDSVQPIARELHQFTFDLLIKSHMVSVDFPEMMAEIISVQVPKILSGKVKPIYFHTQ

Cn1c(N)nc2nc[nH]c2c1=O
active: [11] 48 µM
not listed: [14] | [15] | [16] | [17] | [18]
inactive: all other assays above

CC1CCc2cc(F)cc3c(=O)c(C(=O)O)cn1c23 (stereo unspecified)
not listed: [2] | [3] | [5] | [8] | [18]
inactive: all other assays above

CN(C)CC/C=C1\c2ccccc2COc2ccccc21
active: [9] 26.6 µM | [11] 29.8 µM
not listed: [2] | [3] | [6] | [7] | [8] | [10]
inactive: all other assays above

C=CC(C)(CCC=C(C)C)OC(=O)c1ccccc1 (stereo unspecified)
not listed: [7] | [8] | [9] | [14] | [18]
inactive: all other assays above

CC(C)c1ccccc1C(C)C
not listed: [7] | [14] | [18]
inactive: all other assays above
